# From PubChem BioAssay AID743261 (The Scripps Research Institute Molecular Screening Center, 2014)
# The whole screen tested about 3,300 compounds, of which about 35 (1%) were called active. A selection follows. A number with no mark means an inactive call. Cut-off read from the data, not from the text of the source: active = inhibition above about 11%; inactive = the rest.
# Biological target: 1-phosphatidylinositol 4,5-bisphosphate phosphodiesterase beta-3 (Homo sapiens) (UniProt Q01970)
# Assay: retest of human PLCB3 enzyme blockers – biochemical, fluorescence, purified enzyme, confirmation (AID 743261)
# Details: purified PLC-beta3, fluorogenic substrate fluorescence; at 12.3 µM; stronger effect = higher value
# Chain of 1-phosphatidylinositol 4,5-bisphosphate phosphodiesterase beta-3 (Homo sapiens) (Q01970 whole entry, looked up): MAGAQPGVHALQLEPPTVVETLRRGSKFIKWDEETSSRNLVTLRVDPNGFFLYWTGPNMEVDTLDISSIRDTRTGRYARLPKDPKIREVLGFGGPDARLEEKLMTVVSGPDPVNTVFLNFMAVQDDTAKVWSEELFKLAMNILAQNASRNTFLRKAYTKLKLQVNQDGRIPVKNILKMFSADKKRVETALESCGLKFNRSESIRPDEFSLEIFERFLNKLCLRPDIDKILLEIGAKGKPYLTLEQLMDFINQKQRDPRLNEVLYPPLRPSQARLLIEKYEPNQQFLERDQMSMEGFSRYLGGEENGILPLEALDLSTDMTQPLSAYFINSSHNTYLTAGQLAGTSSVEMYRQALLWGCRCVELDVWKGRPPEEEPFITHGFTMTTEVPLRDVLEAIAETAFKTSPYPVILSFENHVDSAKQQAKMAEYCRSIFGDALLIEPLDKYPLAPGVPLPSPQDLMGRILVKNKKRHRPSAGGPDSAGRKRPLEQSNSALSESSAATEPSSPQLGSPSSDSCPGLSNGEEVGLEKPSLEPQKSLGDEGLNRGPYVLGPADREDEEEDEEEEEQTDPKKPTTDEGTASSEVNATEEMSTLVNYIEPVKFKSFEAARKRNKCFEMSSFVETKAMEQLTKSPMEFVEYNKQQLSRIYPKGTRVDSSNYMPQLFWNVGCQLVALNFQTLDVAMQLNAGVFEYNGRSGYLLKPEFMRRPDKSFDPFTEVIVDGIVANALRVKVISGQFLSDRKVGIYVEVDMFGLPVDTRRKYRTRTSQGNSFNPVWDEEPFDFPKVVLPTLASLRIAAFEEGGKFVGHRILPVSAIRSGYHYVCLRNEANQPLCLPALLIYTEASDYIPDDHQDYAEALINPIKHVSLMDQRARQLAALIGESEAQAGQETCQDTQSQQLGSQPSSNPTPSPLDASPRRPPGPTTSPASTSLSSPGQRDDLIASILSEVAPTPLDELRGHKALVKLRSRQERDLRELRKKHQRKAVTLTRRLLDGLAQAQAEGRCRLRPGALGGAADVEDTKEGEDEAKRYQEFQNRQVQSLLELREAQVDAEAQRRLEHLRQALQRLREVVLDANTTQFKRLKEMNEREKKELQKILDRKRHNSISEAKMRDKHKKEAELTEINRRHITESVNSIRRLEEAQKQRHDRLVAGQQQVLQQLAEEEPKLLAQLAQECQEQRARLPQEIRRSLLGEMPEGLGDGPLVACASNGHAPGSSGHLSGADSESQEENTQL
row,Structure (SMILES),inhibition
1,CN(C)/C=C(/C(=O)c1ccc(Cl)cc1)S(=O)(=O)c1ccccc1,-1.45%
2,O=S(=O)(Nc1ccc(Oc2ncccn2)c(Cl)c1)c1ccc(F)cc1,-3.4%
3,Cc1ccc(N2CC(C(=O)NCCS(=O)(=O)N3CCN(c4ccccc4)CC3)CC2=O)cc1 (stereo not given),3.26%
4,CCC1CCCCN1C(=O)CSc1nc(C)cc(C)n1 (stereo not given),-1.69%
5,CN(C(=O)c1ccc(NC(=O)Cc2cccc(NC(=O)C3CCN(C(=O)c4ccccc4)CC3)c2)cc1)C1CC1,-1%
6,CCn1c(SCC(C)=O)nc2sc3c(c2c1=O)CCCC3,-2%
7,CCOC(=O)Nc1ccc(NC(=O)OCC)cc1,4.88%
8,COc1ccc(NC(=O)c2ccc(OC)cc2)cc1,-4.41%
9,CC(=O)C1=C(O)C(=O)N(c2cccnc2)C1c1ccc([N+](=O)[O-])cc1 (stereo not given),-1.47%
10,Cc1ccc(Cn2ccc(NC(=O)C3C4CCC(C4)C3C(=O)O)n2)cc1 (stereo not given),-9.86%
11,Cc1c(C#N)c2ncn(CC#N)c(=O)c2n1-c1ccccc1,-2.4%
12,O=C(CSc1nnc(-c2ccncc2)n1C1CCCCC1)Nc1ccccc1,-1.28%
13,NC1=NN(c2cccc(C(=O)O)c2)C(=O)C1,0.11%
14,CN(CC(=O)Nc1ccccc1Cl)C(=O)COc1cccc2c1OC(C)(C)C2,0.64%
15,COC(=O)NC1(C(F)(F)F)NC(=O)N(C2CCCCC2)C1=O (stereo not given),2.36%
16,CCOc1ccccc1NC(=O)CCN1CCN(S(=O)(=O)c2ccc(OC)cc2)CC1,-0.62%
17,COc1ccc([N+](=O)[O-])cc1N(CC(O)Cn1nnc2ccccc21)S(=O)(=O)c1ccc(C)cc1 (stereo not given),3.85%
18,CCc1ccc(-c2nc(SCC(=O)NC3CCCC3)n[nH]2)cc1,-2.19%
19,O=C1NC2(CCCCC2)N=C1c1ccccc1,-4.41%
20,O=c1c([N+](=O)[O-])cc(C(F)(F)F)cn1Cc1cccc(Cl)c1,4.27%
21,Cc1ccc(C23CC4CC(CC(C(=O)NCC(=O)O)(C4)C2)C3)cc1,4.19%
22,CCOc1ccc(OCC)c(NC(=O)CSc2nnc(Cn3cnc4ccccc43)n2C)c1,2.61%
23,O=C(C1CCCO1)N1CCN(C(=S)Nc2cccc(Cl)c2)CC1 (stereo not given),-2.93%

row,Structure (SMILES),inhibition
1,O=C(Nc1cccc([N+](=O)[O-])c1)Nn1cnnc1,0.35%
2,FC(F)(F)c1cnc(Oc2ccccc2-c2nnc(-c3ccc(Cl)cc3)o2)c(Cl)c1,-7.7%
3,CC1(C)CC(=O)C=C(NC2CC(C)(C)NC(C)(C)C2)C1,0.58%
4,COc1cc(OC)nc(S(C)(=O)=O)n1,-3.28%
5,Cc1ccc(NC(=S)N(Cc2ccco2)C(C)c2cccs2)cc1 (stereo not given),-0.01%
6,CCOC(=O)C1CCN(C(=O)c2ccccc2N(C)S(=O)(=O)c2ccccc2)CC1,1.21%
7,Cc1ccc(/C=N/NC(=O)CSc2nc3ccccc3o2)cc1,-1.23%
8,C[C@]12c3[nH]c4ccc(Cl)cc4c3CCN1C(=O)[C@@H](CC(=O)NCCCn1ccnc1)C[C@@H]2C(=O)N1CCOCC1,-2.45%
9,COc1ccccc1C(=O)Nc1cccc(C(=O)N2CCOCC2)c1,-1.43%
10,Cc1cc(NC(=O)c2ccc(F)cc2)ccc1NC(=O)c1ccco1,8.74%
11,CC(C)n1c(CN2CCN(Cc3ccccc3)CC2)nc2ccccc21,-2%
12,O=C(NCc1ccc(F)cc1F)[C@@H]1CCCN1C(=O)[C@@H]1CCCN1C(=O)c1cccc(Cl)c1,-0.65%
13,CC1Oc2ccccc2N(Cc2cccnc2)C1=O (stereo not given),-1.95%
14,Nn1cnnc1N/N=C/c1cc([N+](=O)[O-])c(Cl)cc1Cl,-0.09%
15,O=C(O)c1ccc(Cn2c(=S)[nH]c3cc(Cl)ccc3c2=O)cc1,-7.23%
16,Cc1nc(-c2ccc(F)cc2)c(CC(=O)N2CCN(S(=O)(=O)c3ccc(F)cc3)CC2)s1,-1.44%
17,CN(C(=O)c1cccc(NC(=O)Cc2cccc([N+](=O)[O-])c2)c1)C1CCCCC1,2.33%
18,O=C(NC12CC3CC(CC(C3)C1)C2)N1CCCC(CO)C1 (stereo not given),-3.42%
19,COCc1cc(C(C)=O)ccc1OC,0.95%
20,CC1(C(=O)NCc2ccccc2)CSCC(=O)N1CCCN1CCOCC1 (stereo not given),-2.02%
21,COCCCN(C(=S)Nc1c(C)cc(C)cc1C)C(C)c1ccncc1 (stereo not given),3.06%
22,CCCCc1nc2ccccc2c(NC(=O)CN2CCN(C)CC2)c1CCC,-2.31%
23,O=C(NCc1cccnc1)c1cc(C2CCCCN2C(=O)CCc2ccccc2)on1 (stereo not given),1.6%

row,Structure (SMILES),inhibition
1,Cc1ccc(C)c(N2CCN(S(=O)(=O)c3c(C)[nH]c(C)c3C(=O)N3CCCC3)CC2)c1,-5.1%
2,O=C(CSc1ncn[nH]1)N/N=C/c1ccc(F)cc1,1.52%
3,COC(=O)CN1C(=O)C(O)=C(C(C)=O)C1c1ccc([N+](=O)[O-])cc1 (stereo not given),2.66%
4,CCOc1ccc(CCNC(=O)COC(=O)CCS(=O)(=O)c2ccc(C)cc2)cc1OCC,-2.58%
5,CC(C)CCSc1ncnc2c1oc1nc3c(cc12)COC(C)(C)C3,-2.11%
6,Cc1ccc(S(=O)(=O)N2CCCCC2)cc1NC(=O)CCNC(=O)c1ccccc1,-5.41%
7,Nc1nc(NCC(=O)O)nc(N2CCCCCC2)c1[N+](=O)[O-],5.2%
8,COc1ccc(/C=C2\N=C3CCCN3C2=O)cc1,-5.85%
9,O=C(COc1ccc(Cl)cc1)N1CCN(c2cccc(C(F)(F)F)c2)CC1,-5.48%
10,CC(C)C(NC(=O)C1CCC(C(C)(C)C)CC1)C(=O)NCCCN1CCCCC1 (stereo not given),0.28%
11,COc1ccccc1C(=O)N1C(CC(=O)Nc2ccccc2C)C(=O)NC2CCCCC21 (stereo not given),-8.41%
12,Cc1cccc([C@@H]2[C@@H]3C(=O)N(Cc4ccccc4)C(=O)[C@@H]3[C@]3(Cc4ccc(Cl)cc4)C(=O)N(c4cccc(Cl)c4)C(=O)N23)c1,5.38%
13,CCOc1cccc(-c2nnc3sc(COc4ccc(OC)cc4)nn23)c1,-3.2%
14,C[C@H](C(=O)N(C)c1ccccc1)[C@@H](O)c1ccc2ccccc2c1,-3.71%
15,CN(CC(=O)NC1CCCCC1)S(=O)(=O)c1ccc(Br)s1,3.57%
16,COc1ccccc1CCNC(=O)CN1C(=O)NC2(CCCC2)C1=O,7.54%
17,CCC[C@H]1CCCC/C=C\CCCC(=O)OCCN1C(=O)OC(C)(C)C,7.62%
18,CCn1c(/C=C/Nc2ccccc2)[n+](CC)c2ccc(C(=O)OCC(F)(F)F)cc21,-12.7%
19,CCOC(=O)[C@]12CCCC=C1N(CCCOC)C(=O)[C@@H]2CC(=O)N1CCOCC1,-1.19%
20,OC(CNCC1CCCO1)Cn1c2ccc(Br)cc2c2cc(Br)ccc21 (stereo not given),-1.89%
21,O=C1c2ccccc2S(=O)(=O)N1CC(O)Cn1c2ccccc2c2ccccc21 (stereo not given),-0.97%
22,CC(=O)c1c(C)[nH]c(C(=O)OCC(=O)Nc2cc(S(=O)(=O)N3CCCCC3)ccc2C)c1C,2.76%
23,CCOc1ccc(NC(=O)[C@H](C)NC(=O)C2CC(=O)N(c3ccc(OC)cc3)C2)cc1 (stereo not given in full),-3.05%

row,Structure (SMILES),inhibition
1,Cc1cc(C)c(NC(=O)CN2CCOCCOCCOCCOCC2)c(C)c1,0.38%
2,Cc1cc(NC(=O)COn2nnc3ccccc32)no1,-9.92%
3,C=CCN(c1ccc(Cl)cc1)S(=O)(=O)c1cccc(C(=O)OCC(=O)N(C)C)c1,-16%
4,C=CC1=C(C(=O)O)N2C(=O)[C@@H](NC(=O)/C(=N\OCC(=O)O)c3csc(N)n3)[C@H]2SC1,20.5% (active)
5,O=C1/C(=C\c2ccsc2)NC(=S)N1c1ccccc1,-5.74%
6,Cc1ccc(C(=O)N2CCN(C(=O)N3CCOCC3)CC2)cc1,-1.36%
7,O=C(NCCCN1CCCCC1)C1CC(=O)N(CCc2ccccc2)C1 (stereo not given),1.91%
8,N#Cc1c(NC(=O)C2CCCO2)sc2c1CCCCC2 (stereo not given),-7.76%
9,Cc1cc2nc(SCCN3CCOCC3)[nH]c2cc1C,0.27%
10,Cc1ccccc1C(=O)Nc1ccccc1Sc1ccccc1,-4.34%
11,Clc1ccc(C2[C@H]3CN(CC4CCCCC4)[C@H](c4ccccc4)C34CC2(c2cccnc2)C4)cn1 (stereo not given in full),-4.05%
12,CC1CCN(S(=O)(=O)c2ccc(S(=O)(=O)NCc3ccco3)cc2)CC1,-1.58%
13,Nc1nnc(SCC(=O)OCc2ccc(Cl)c(Cl)c2)s1,-2.66%
14,O=C1CS(=O)CN1c1ccc(Oc2ccccc2)cc1 (stereo not given),0.56%
15,CCCCn1c(SCC(=O)N2CCCC2=O)nc2cc(S(N)(=O)=O)ccc21,0.23%
16,NC1=CC(=O)C(=O)c2cccnc21,-2.06%
17,Cc1c(C(=O)c2cccc([N+](=O)[O-])c2)c2ccccn2c1CCC#N,6.14%
18,CCOc1ccccc1C1CC(c2cccc(NS(C)(=O)=O)c2)=NN1C(=O)c1ccccc1 (stereo not given),-3.53%
19,COc1ccc(C(CNC(=O)c2cc(S(=O)(=O)Nc3cccc(C)c3)ccc2C)N2CCCC2)cc1 (stereo not given),-3.32%
20,Cc1ccc(S(=O)(=O)Cn2nnnc2CN2CCN(Cc3ccc4c(c3)OCO4)CC2)cc1,2.26%
21,CCCCNc1ccc(C(=O)Nc2cccc(C)n2)cc1[N+](=O)[O-],-2.68%
